Results filed as inconclusive are left out. Active and inactive are the calls of the source. Unless noted, calls follow the shape of the dose curve; as a rule, active = well fitted curve in either direction with a large enough effect (not every such curve was filed as active); inconclusive = small, poorly fitted or top-dose-only effect, or another doubt; inactive = flat fitted curve, though single readings scatter.

In one experiment the target is Cytochrome P450 1A2 (Homo sapiens) (UniProt P05177). The experiment in a line: p450-cyp1a2 (AID 410; calls by dose curve; also: potency is read from the fitted curve at half-maximal effect;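 as to activity change, negative = inhibition: -100% = full effect of reference inhibitor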). The following applies: recombinant CYP1A2, luciferin-ME demethylation, luminescence; series mostly up to 57 µM. The essentials: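 Luminescent demethylation readout: Luciferin-ME (100uM, equal to Km) turned over by 20nM CYP1A2 for 60 min at room temperature after NADPH regeneration addition, following 10 min compound preincubation. Normalization used 57 uM furafylline as full inhibition.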
Chain of Cytochrome P450 1A2 (Homo sapiens) (P05177 whole entry, looked up): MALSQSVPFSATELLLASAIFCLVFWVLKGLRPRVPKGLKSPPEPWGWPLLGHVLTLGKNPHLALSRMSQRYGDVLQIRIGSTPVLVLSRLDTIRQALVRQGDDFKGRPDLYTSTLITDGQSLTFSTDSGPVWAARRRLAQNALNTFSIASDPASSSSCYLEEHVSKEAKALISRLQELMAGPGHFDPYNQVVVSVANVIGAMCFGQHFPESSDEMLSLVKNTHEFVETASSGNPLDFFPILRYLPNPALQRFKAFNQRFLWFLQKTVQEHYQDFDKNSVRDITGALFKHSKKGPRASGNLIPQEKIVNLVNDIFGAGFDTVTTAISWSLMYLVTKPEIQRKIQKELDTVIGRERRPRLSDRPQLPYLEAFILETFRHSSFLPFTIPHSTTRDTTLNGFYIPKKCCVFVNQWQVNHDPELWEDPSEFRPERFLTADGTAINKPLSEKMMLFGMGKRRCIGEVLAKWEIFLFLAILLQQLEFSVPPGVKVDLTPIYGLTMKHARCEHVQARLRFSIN
With `Cn1c(=O)c(-c2cc(F)cc(F)c2)nc2cnc(N3CCOCC3)nc21`, the Potency is 5.01 µM (active).

`O=c1cnc2cnc(N3CCOCC3)nc2n1CCc1ccccc1`: the Potency is 3.16 µM (active).

In the case of `Cc1ccccc1-c1cc(N(C)C)ncn1`, the Potency was 2 µM (active).

Take `CCNc1ncc2ncc(=O)n(C3CC3)c2n1`: the Potency is 3.16 µM (active).

As to `COCCn1c(=O)c(-c2cc(F)cc(F)c2)nc2cnc(N3CCOCC3)nc21`, the Potency is 12.6 µM (active).

Regarding `O=c1c(-c2ccc(F)cc2)nc2cnc(N3CCNCC3)nc2n1Cc1ccc(F)cc1`, the Potency was 15.8 µM (active).

With `COc1ccc(-n2c(=O)c(-c3cccs3)nc3cnc(N(C)C)nc32)cc1`, the Potency result is “inactive”.

On to `Fc1ccc(Nc2ncncc2-c2ccccc2C(F)(F)F)cc1`, for which the Potency is 20 µM (active).

Regarding `CN(C)c1ncnc2ccc(-c3cccnc3)cc12`, the Potency was 0.2 µM (active).

Turning to `Cc1noc(C)c1-c1ccc2ncnc(N(C)C)c2c1`, the Potency was 0.631 µM (active).

On to `CN1CCN(c2ncc3nc(-c4ccc(Cl)cc4)c(=O)n(Cc4cccs4)c3n2)CC1`, for which the Potency is 10 µM (active).

Consider `COCCNc1nc(-c2ccccc2OC)nc2ccccc12`, for which the Potency is 0.794 µM (active).

For the molecule `CN(Cc1ccco1)c1ncncc1-c1cccc(C#N)c1`, the Potency was 12.6 µM (active).

`Cc1nc2cnc(N3CCN(C)CC3)nc2n(CCC#N)c1=O`: the Potency is 12.6 µM (active).

Tested on in a further experiment: not listed separately
In words: NFAT Signaling Pathway (AID 444).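 Also: carbachol stimulus at about its EC50 of 1 µM final; % is scaled to controls: 0 for no effect and ±100 for the full control effect.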 The note with it: Jurkat NFAT-bla M1, carbachol, beta-lactamase ratio, 5 h; at 7.69 µM (top of the series) unless noted. The essentials: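 Jurkat cells carrying an NFAT-driven β-lactamase reporter and co-transfected muscarinic M1 receptor were treated with compound plus carbachol (1 uM final, an EC50 level) for 5 h at 37 °C. CCF4 loading followed for 1 h at RT; 460/530 nm ratio gave %activity.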
Turning to `Cc1nc2cnc(N3CCOCC3)nc2n(C[C@H]2CCCO2)c1=O`, the activity change, negative = inhibition was -4.93% (inactive).

With `CN(C)Cc1ccccc1-c1nc(NCc2cccs2)c2ccccc2n1`, the activity change, negative = inhibition is -24.9% (inactive).

`CN(C)c1ncc2nc(-c3ccccc3)c(=O)n(-c3ccccc3)c2n1`: the activity change, negative = inhibition was 23.9% (inactive).

In the case of `COc1ccc(-c2nc3cnc(Nc4cccc(OC)c4)nc3n(C3CC3)c2=O)cc1`, the activity change, negative = inhibition was -8.58% (inactive).

With `CN(C)c1ncc2nc(-c3cn(C)c4ccccc34)c(=O)n(C[C@H]3CCCO3)c2n1`, the activity change, negative = inhibition is 3.82% (inactive).

Take `CN(C)c1ncc2nc(-c3ccc(F)cc3)c(=O)n(C[C@H]3CCCO3)c2n1`: the activity change, negative = inhibition was 26.7% (inactive).

As to `CN(C)c1ccc(-c2cc(Nc3ccc(F)cc3)ncn2)cc1`, the activity change, negative = inhibition is -8.8% (inactive).

In the case of `CN1CCN(c2ncc3nc(-c4cc(F)cc(F)c4)c(=O)n(C4CC4)c3n2)CC1`, the activity change, negative = inhibition is -23.1% (inactive).

For the molecule `COCCn1c(=O)c(C)nc2cnc(Oc3ccc(OC)cc3)nc21`, the activity change, negative = inhibition is 7.53% (inactive).

`CN(Cc1ccco1)c1ncncc1-c1ccoc1`: the activity change, negative = inhibition was -18.1% (inactive).

For `CCNc1ncc2nc(-c3cn(C)c4ccccc34)c(=O)n(Cc3cccc(OC)c3)c2n1`, the activity change, negative = inhibition was 5.19% (inactive).

Turning to `c1ccc(Nc2cc(-c3ccoc3)ncn2)cc1`, the activity change, negative = inhibition was -0.633% (inactive).

Take `Cn1c(=O)c(-c2cccs2)nc2cnc(OCc3ccccc3)nc21`: the activity change, negative = inhibition is 22.3% (inactive).

Consider `FC(F)(F)c1ccccc1-c1cc(NCc2ccccc2)ncn1`, for which the activity change, negative = inhibition is -0.248% (inactive).

On to `Cc1nc2cnc(N(C)C)nc2n(C[C@H]2CCCO2)c1=O`, for which the activity change, negative = inhibition was -4.67% (inactive).

As to `O=c1c(CCc2ccccc2)nc2cnc(N3CCOCC3)nc2n1Cc1cccs1`, the activity change, negative = inhibition was -3.56% (inactive).

In the case of `Cn1c(=O)c(-c2cc(F)cc(F)c2)nc2cnc(N3CCOCC3)nc21`, the activity change, negative = inhibition was 14.4% (inactive).

As to `O=c1cnc2cnc(N3CCOCC3)nc2n1CCc1ccccc1`, the activity change, negative = inhibition was -13.2% (inactive).

In the case of `COCCn1c(=O)c(-c2cc(F)cc(F)c2)nc2cnc(N3CCOCC3)nc21`, the activity change, negative = inhibition was 18.8% (inactive).

For `O=c1c(-c2ccc(F)cc2)nc2cnc(N3CCNCC3)nc2n1Cc1ccc(F)cc1`, the activity change, negative = inhibition was 163% [activator] (active).

With `COc1ncc2nc(-c3ccc(F)cc3)c(=O)n(C3CC3)c2n1`, the activity change, negative = inhibition is -21.4% (inactive).

As for `COc1ccc(-n2c(=O)c(-c3cccs3)nc3cnc(N(C)C)nc32)cc1`, the activity change, negative = inhibition was -4.88% (inactive).

As for `Cn1c(=O)c(-c2ccc(Cl)cc2)nc2cnc(Nc3ccccc3)nc21`, the activity change, negative = inhibition was -8.39% (inactive).

`CN1CCN(c2cc(-c3ccoc3)ncn2)CC1`: the activity change, negative = inhibition is -3.33% (inactive).

For `COCCNc1nc(-c2ccccc2OC)nc2ccccc12`, the activity change, negative = inhibition was 8.54% (inactive).

Consider `Cc1nc2cnc(N3CCN(C)CC3)nc2n(CCC#N)c1=O`, for which the activity change, negative = inhibition was -13.7% (inactive).

With `COc1ccc(Oc2ncc3nc(C)c(=O)n(Cc4cccc(OC)c4)c3n2)cc1`, the activity change, negative = inhibition was 6.92% (inactive).

In the case of `COCCn1c(=O)c(-c2ccc(Cl)cc2)nc2cnc(Oc3cccc(Cl)c3)nc21`, the activity change, negative = inhibition was -0.0987% (inactive).

Source of the values: PubChem BioAssay (NCATS).
